# About 79,000 compounds went through this panel and 15% of them were active in at least one assay; those are over-represented in the sample as a whole. Unmarked numbers belong to inactive results. The source made the active and inactive calls. No stated cut-off is given here; in the data, active means growth inhibition above about 70%; inactive means the rest.
# Legend:
# [1] = NCI Yeast Anticancer Drug Screen. Data for the wt1 strain (AID 149);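 further: 0% = growth of vehicle-treated wt1 cultures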; settings: S. cerevisiae wt1 strain (SPY 50644) growth inhibition, hits give high values
# In short: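 Growth inhibition read against vehicle controls after compound exposure of the wt1 yeast strain.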
# [2] = NCI Yeast Anticancer Drug Screen. Data for the rad50EPP+ strain (AID 151);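 further: 0% = growth of vehicle-treated control cultures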; settings: S. cerevisiae rad50 mutant strain, hits give high values
# In short: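 In this screen, rad50EPP+ yeast were exposed to compounds. Growth inhibition was scored against vehicle-treated controls.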
# [3] = NCI Yeast Anticancer Drug Screen. Data for the mgt1 strain (AID 153); settings: S. cerevisiae mgt1 mutant growth inhibition, hits give high values
# In short: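 mgt1 strain exposed; growth vs vehicle control recorded as inhibition.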
# [4] = NCI Yeast Anticancer Drug Screen. Data for the rad50 strain (AID 155);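 further: 0% = growth of vehicle-only cultures of the same strain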; settings: S. cerevisiae rad50 strain growth inhibition, hits give high values
# In short: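 Readout: growth inhibition relative to vehicle-treated cultures. Compound exposure was carried out in a genetically defined yeast strain deficient in DNA damage repair.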
# [5] = NCI Yeast Anticancer Drug Screen. Data for the mec2-1 strain (AID 157); settings: S. cerevisiae mec2-1 strain, hits give high values
# In short: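 Vehicle-treated cultures served as reference for growth inhibition of compound-exposed mec2-1 yeast.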
# [6] = NCI Yeast Anticancer Drug Screen. Data for the rad14 strain (AID 159);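 further: 0% = growth of vehicle-treated control cultures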; settings: S. cerevisiae rad14 strain growth inhibition, hits give high values
# In short: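 Growth inhibition vs vehicle controls; genetically altered yeast strain (DNA damage repair defect) treated with test compounds.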
# [7] = NCI Yeast Anticancer Drug Screen. Data for the sgs1 mgt1 strain (AID 161);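 further: 0% = growth of cultures given vehicle only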; settings: S. cerevisiae sgs1 mgt1 strain, hits give high values
# In short: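 Read-out: growth inhibition vs vehicle controls. Cells: mutant yeast strain deficient in DNA damage repair.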
# [8] = NCI Yeast Anticancer Drug Screen. Data for the CLN2oe strain (AID 163);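 further: 0% = growth of vehicle-only control cultures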; settings: S. cerevisiae CLN2oe strain, hits give high values
# In short: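 Inhibition relative to vehicle-treated yeast is reported. Cells: strain with genetic alteration in cell-cycle control, grown with compound.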
# [9] = NCI Yeast Anticancer Drug Screen. Data for the cln2 rad14 strain (AID 165);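 further: 0% = growth equal to vehicle treated cultures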; settings: S. cerevisiae cln2 rad14 strain, hits give high values
# In short: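 Each compound was tested on cln2 rad14 yeast. Inhibition of growth was calculated against vehicle-exposed controls.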
# [10] = NCI Yeast Anticancer Drug Screen. Data for the bub3 strain (AID 167); settings: S. cerevisiae bub3 mutant strain, hits give high values
# In short: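 Readout: yeast growth inhibition, expressed relative to vehicle-only wells. The test organism is a mutant strain from a panel with lesions in DNA repair or checkpoint genes.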
# [11] = NCI Yeast Anticancer Drug Screen. Data for the wt2 strain (AID 169);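 further: 0% = growth of vehicle-treated yeast cultures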; settings: S. cerevisiae wt2 strain growth inhibition, hits give high values
# In short: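 Inhibition of yeast growth was determined after compound treatment, normalised to controls receiving only vehicle.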
# [12] = NCI Yeast Anticancer Drug Screen. Data for the mlh1 strain (AID 171);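 further: 0% = growth of vehicle-treated control cultures of the same strain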; settings: S. cerevisiae mlh1 strain growth inhibition, hits give high values
# In short: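 Vehicle-normalised growth inhibition of a repair- or checkpoint-altered yeast strain following compound treatment.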
# [13] = NCI Yeast Anticancer Drug Screen. Data for the mlh1 rad18 strain (AID 175); settings: S. cerevisiae mlh1 rad18 strain growth inhibition, hits give high values
# In short: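 Vehicle-treated cultures served as the reference for growth inhibition in a yeast strain carrying DNA damage repair alterations exposed to each compound.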
# [14] = NCI Yeast Anticancer Drug Screen. Data for the rad18 strain (AID 177); settings: S. cerevisiae rad18 mutant growth inhibition, hits give high values
# In short: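 Test articles were incubated with altered yeast defective in DNA damage repair. Results are given as inhibition of growth versus vehicle.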
# [15] = NCI Yeast Anticancer Drug Screen. Data for the sgs1 strain (AID 173);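 further: 0% = growth of vehicle-only control cultures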; settings: S. cerevisiae sgs1 mutant, hits give high values
# In short: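 Screen format: yeast with repair or checkpoint alterations, compound exposure, growth read relative to vehicle.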
# [16] = at 5.0 µM (retest, dose inferred, filed as 0.5)
# [17] = at 50.0 µM (retest, dose inferred, filed as 5.0)
compound,measurement,setting,value
Cc1ccnc(NS(=O)(=O)c2ccc(Nc3c4ccccc4nc4ccccc34)cc2)n1,growth inhibition,[1]; at 1.2 µM,14%
same,growth inhibition,[1]; at 3.7 µM,20%
same,growth inhibition,[1]; at 11.0 µM,21%
same,growth inhibition,[1]; at 33.0 µM,48%
same,growth inhibition,[1]; at 100.0 µM,76% (active)
same,growth inhibition,[2]; at 1.2 µM,30%
same,growth inhibition,[2]; at 3.7 µM,41%
same,growth inhibition,[2]; at 11.0 µM,64%
same,growth inhibition,[2]; at 33.0 µM,73% (active)
same,growth inhibition,[2]; at 100.0 µM,74% (active)
same,growth inhibition,[3]; at 1.2 µM,37%
same,growth inhibition,[3]; at 3.7 µM,33%
same,growth inhibition,[3]; at 11.0 µM,54%
same,growth inhibition,[3]; at 33.0 µM,66%
same,growth inhibition,[3]; at 100.0 µM,84% (active)
same,growth inhibition,[4]; at 1.2 µM,50%
same,growth inhibition,[4]; at 3.7 µM,79% (active)
same,growth inhibition,[4]; [16],77% (active)
same,growth inhibition,[4]; at 11.0 µM,90% (active)
same,growth inhibition,[4]; at 33.0 µM,91% (active)
same,growth inhibition,[4]; [17],90% (active)
same,growth inhibition,[4]; at 50.0 µM,84.8% (active)
same,growth inhibition,[4]; at 100.0 µM,88% (active)
same,growth inhibition,[5]; at 1.2 µM,18%
same,growth inhibition,[5]; at 3.7 µM,32%
same,growth inhibition,[5]; [16],15%
same,growth inhibition,[5]; at 11.0 µM,45%
same,growth inhibition,[5]; at 33.0 µM,76% (active)
same,growth inhibition,[5]; [17],77% (active)
same,growth inhibition,[5]; at 50.0 µM,71.2% (active)
same,growth inhibition,[5]; at 100.0 µM,83% (active)
same,growth inhibition,[6]; at 1.2 µM,10%
same,growth inhibition,[6]; at 3.7 µM,10%
same,growth inhibition,[6]; at 11.0 µM,26%
same,growth inhibition,[6]; at 33.0 µM,58%
same,growth inhibition,[6]; at 100.0 µM,81% (active)
same,growth inhibition,[7]; [16],14%
same,growth inhibition,[7]; [17],74% (active)
same,growth inhibition,[7]; at 50.0 µM,77.6% (active)
same,growth inhibition,[8]; at 1.2 µM,13%
same,growth inhibition,[8]; at 3.7 µM,1%
same,growth inhibition,[8]; at 11.0 µM,14%
same,growth inhibition,[8]; at 33.0 µM,39%
same,growth inhibition,[8]; at 100.0 µM,60%
same,growth inhibition,[9]; [16],17%
same,growth inhibition,[9]; [17],35%
same,growth inhibition,[9]; at 50.0 µM,35.5%
same,growth inhibition,[10]; at 1.2 µM,-12%
same,growth inhibition,[10]; at 3.7 µM,-21%
same,growth inhibition,[10]; [16],26%
same,growth inhibition,[10]; at 11.0 µM,-20%
same,growth inhibition,[10]; at 33.0 µM,30%
same,growth inhibition,[10]; [17],44%
same,growth inhibition,[10]; at 50.0 µM,76.2% (active)
same,growth inhibition,[10]; at 100.0 µM,63%
same,growth inhibition,[11]; at 1.2 µM,-10%
same,growth inhibition,[11]; at 3.7 µM,-18%
same,growth inhibition,[11]; at 11.0 µM,-3%
same,growth inhibition,[11]; at 33.0 µM,44%
same,growth inhibition,[11]; at 100.0 µM,74% (active)
same,growth inhibition,[12]; at 1.2 µM,37%
same,growth inhibition,[12]; at 3.7 µM,33%
same,growth inhibition,[12]; at 11.0 µM,54%
same,growth inhibition,[12]; at 33.0 µM,66%
same,growth inhibition,[12]; at 100.0 µM,84% (active)
same,growth inhibition,[13]; [16],26%
same,growth inhibition,[13]; [17],74% (active)
same,growth inhibition,[13]; at 50.0 µM,37.7%
same,growth inhibition,[14]; at 1.2 µM,16%
same,growth inhibition,[14]; at 3.7 µM,19%
same,growth inhibition,[14]; at 11.0 µM,36%
same,growth inhibition,[14]; at 33.0 µM,65%
same,growth inhibition,[14]; at 100.0 µM,79% (active)
Cc1cnccc1N=Nc1ccc(N(C)C)cc1,growth inhibition,[1]; at 1.2 µM,-5%
same,growth inhibition,[1]; at 3.7 µM,-6%
same,growth inhibition,[1]; at 11.0 µM,-8%
same,growth inhibition,[1]; at 33.0 µM,1%
same,growth inhibition,[1]; at 100.0 µM,1%
same,growth inhibition,[2]; at 1.2 µM,2%
same,growth inhibition,[2]; at 3.7 µM,3%
same,growth inhibition,[2]; at 11.0 µM,7%
same,growth inhibition,[2]; at 33.0 µM,43%
same,growth inhibition,[2]; at 100.0 µM,90% (active)
same,growth inhibition,[3]; at 1.2 µM,2%
same,growth inhibition,[3]; at 3.7 µM,-2%
same,growth inhibition,[3]; at 11.0 µM,2%
same,growth inhibition,[3]; at 33.0 µM,31%
same,growth inhibition,[3]; at 100.0 µM,41%
same,growth inhibition,[4]; at 1.2 µM,-4%
same,growth inhibition,[4]; at 3.7 µM,-4%
same,growth inhibition,[4]; [16],-109%
same,growth inhibition,[4]; at 11.0 µM,13%
same,growth inhibition,[4]; at 33.0 µM,27%
same,growth inhibition,[4]; [17],-2%
same,growth inhibition,[4]; at 50.0 µM,81.8% (active)
same,growth inhibition,[4]; at 100.0 µM,37%
same,growth inhibition,[5]; at 1.2 µM,-3%
same,growth inhibition,[5]; at 3.7 µM,1%
same,growth inhibition,[5]; [16],-42%
same,growth inhibition,[5]; at 11.0 µM,-21%
same,growth inhibition,[5]; at 33.0 µM,-4%
same,growth inhibition,[5]; [17],-34%
same,growth inhibition,[5]; at 50.0 µM,30.9%
same,growth inhibition,[5]; at 100.0 µM,3%
same,growth inhibition,[6]; at 1.2 µM,-3%
same,growth inhibition,[6]; at 3.7 µM,-5%
same,growth inhibition,[6]; at 11.0 µM,12%
same,growth inhibition,[6]; at 33.0 µM,39%
same,growth inhibition,[6]; at 100.0 µM,51%
same,growth inhibition,[7]; [16],-23%
same,growth inhibition,[7]; [17],46%
same,growth inhibition,[7]; at 50.0 µM,65.8%
same,growth inhibition,[8]; at 1.2 µM,3%
same,growth inhibition,[8]; at 3.7 µM,8%
same,growth inhibition,[8]; at 11.0 µM,15%
same,growth inhibition,[8]; at 33.0 µM,30%
same,growth inhibition,[8]; at 100.0 µM,30%
same,growth inhibition,[9]; [16],-43%
same,growth inhibition,[9]; [17],-19%
same,growth inhibition,[9]; at 50.0 µM,34%
same,growth inhibition,[11]; at 1.2 µM,0%
same,growth inhibition,[11]; at 3.7 µM,-1%
same,growth inhibition,[11]; at 11.0 µM,2%
same,growth inhibition,[11]; at 33.0 µM,13%
same,growth inhibition,[11]; at 100.0 µM,4%
same,growth inhibition,[15]; at 1.2 µM,2%
same,growth inhibition,[15]; at 3.7 µM,3%
same,growth inhibition,[15]; at 11.0 µM,32%
same,growth inhibition,[15]; at 33.0 µM,52%
same,growth inhibition,[15]; at 100.0 µM,49%
same,growth inhibition,[13]; [16],-95%
same,growth inhibition,[13]; [17],-7%
same,growth inhibition,[13]; at 50.0 µM,36.1%
same,growth inhibition,[14]; at 1.2 µM,-4%
same,growth inhibition,[14]; at 3.7 µM,-4%
same,growth inhibition,[14]; at 11.0 µM,9%
same,growth inhibition,[14]; at 33.0 µM,25%
same,growth inhibition,[14]; at 100.0 µM,30%

# From PubChem BioAssay (NCI)
